About 83,000 compounds went through this panel and 20% of them were active in at least one assay; those are over-represented in the sample as a whole.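 Values shown are percent growth following 48 h exposure of cells in 96-well plates to a single concentration of compound; below 10 was considered active.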 Activity calls are given as the source filed them.
System: HL-60(TB) leukemia
Assay: NCI-60 one-dose screen, 48 h (100 = growth as untreated, 0 = no growth, -100 = all killed)
Details: 10 µM unless noted

| SMILES | growth |
| --- | --- |
| O=C1C(=O)/C(=C/c2ccccc2)CCCCCC/C1=C/c1ccccc1 | 46.6% (inactive) |
| COc1ccc(-c2nc3sc(C4CC4)nn3c2/C=C2/C(=O)Nc3ccc(OC)cc32)cc1 | 97% (inactive) |
| CCCC(OC(C)=O)c1ccc2c(c1)OCO2 (stereo not given) | 98.7% (inactive) |
| COc1ccc(C2=C(Nc3ccc(C(=O)Nc4ccccc4)cc3)C(=O)N(C)C2=O)cc1 | 69.9% (inactive) |
| N#CC(C#N)=C(C#N)c1c[nH]c2ccccc12 | 72.9% (inactive) |
| CCn1cnc(C[C@H](NC(=O)[C@@H](NC(=O)Nc2cc(C(F)(F)F)cc(C(F)(F)F)c2)C(C)C)C(=O)OC)c1 | -75.7% [100 µM] (active) |
| CC(C)(C)CC(C)(C)c1ccc(O)c(Cc2ccc(Cl)cc2Cl)c1 | -61.6% (active) |
| Cc1ccc(N=Nc2c(N)nn(-c3ccccc3)c2N)cc1 | 17.5% (inactive) |
| CCN(CC)c1ccc(C2CC(c3cc(OC)c(OC)c(OC)c3)=NN2)cc1 (stereo not given) | -35.1% (active) |
| Nc1ccc(S(=O)(=O)Nc2ccnn2-c2ccccc2)cc1 | 102% (inactive) |
| CCCCCCOc1ccc(/C=C/C(=O)c2ccc(B(O)O)cc2)cc1 | 18.5% (inactive) |
| CCN(CC)c1ccc(CNc2cc(C)nc3ccc(OC)cc23)cc1 | -56.3% (active) |
| CN(C)CCCC(=O)Nc1ccc(Cn2nnc3c2C(=O)c2nnn(Cc4ccc(NC(=O)CCCN(C)C)cc4)c2C3=O)cc1 | 8.78% (active) |
| Cc1cc(NC(=O)c2cccc(C(F)(F)F)c2)ccc1-n1ccc2c(NC(=O)c3ccccc3)nccc21 | 106% (inactive) |
| COC1=CC(c2ccc[nH]2)=N/C1=C\c1[nH]c(C)c(CC(=O)NCc2ccccc2)c1C | -0.337% (active) |
| COc1ccc(/C=N/NC(=O)CN2CCN(c3cc4c(cc3F)c(=O)c(C(=O)O)cn4C3CC3)CC2)cc1O | 92% (inactive) |
| CCCCCSB(SCCCCC)c1ccccc1 | 104% (inactive) |
| CCc1ccccc1-n1c(-c2ccc(OC)cc2)cc(-c2ccc(OC)cc2)c(C#N)c1=O | 121% (inactive) |
| COc1ccc(OC)c(/C=C/c2nc(SCc3ccccc3)n(-c3ccc(Cl)cc3)n2)c1 | 1.31% (active) |
| CCOC(=O)c1c(NS(=O)(=O)c2ccc(C)cc2)sc2c1CCC1(C2)OCCO1 | 88.5% (inactive) |

| SMILES | growth |
| --- | --- |
| CCN(CC)CCCNCc1cc(-c2ccccc2)nc2ccccc12 | -19.3% (active) |
| CC1(c2ccc3ccccc3c2)CCC(=O)O1 (stereo not given) | 92.7% (inactive) |
| COc1ccc(/C=N/OCC(O)CN2CCC(O)CC2)cc1OC1CCCC1 (stereo not given) | 100% (inactive) |
| COc1ccc(Nc2nc(N)nc3c2CCN(Cc2ccc(OC)cc2OC)C3=O)cc1 | 59.1% (inactive) |
| COc1ccc(C2CC(=O)Nc3c2c(C)nn3-c2nc3ccccc3[nH]2)cc1OC (stereo not given) | 31.9% (inactive) |
| Cc1nc(-c2cn3c(n2)-c2ccc(-c4cnn(C(C)(C)C(N)=O)c4)cc2OCC3)n(C(C)C)n1 | 35.7% (inactive) |
| CC1=C2C(=C[C@@](C)(CO)[C@@H]2OC(=O)N(C)CCN(C)C(=O)OC(C)(C)C)C(=O)[C@](C)(O)C12CC2 | 46.1% (inactive) |
| O=c1ccc2nc(-c3ccccc3)nn(-c3ccccn3)c-2c1 | -28.1% (active) |
| CC(C)(C)c1cc(Cl)c(O)c(CNCCO)c1 | 117% (inactive) |
| C(=C\c1ccncc1)/c1ccncc1 | 105% (inactive) |
| OC(COc1ccccc1Cl)CN1CCN(c2cccc(Cl)c2)CC1 (stereo not given) | 112% (inactive) |
| C[C@@H]1N=C(c2ccc(Cl)cc2Cl)Nc2nc3ccccn3c2C1=O | 0.461% (active) |
| c1ccc(Cn2nc3c(c2-c2ccccc2)-c2oncc2CC3)cc1 | 92.2% (inactive) |
| CCn1c(=O)c2c(=O)c3c4c(oc3oc2c2ccccc21)C(=O)c1ccccc1C4=O | -18.8% (active) |
| CNC(=O)c1cc(Oc2cccc3nc(Nc4ccc(F)c(Cl)c4)ccc23)ccn1 | 31.1% (inactive) |
| O=c1c2ccccc2n(C[C@H]2CO2)c2ccccc12 | -44.5% (active) |
| NC(=O)c1cc(I)ccc1NC(=O)COc1ccccc1 | -20.5% (active) |
| CCn1cc(C(=O)O)c(=O)c2cc(F)c(N3CCN(S(=O)(=O)c4ccc(Cl)cc4)CC3)cc21 | 8.96% (active) |
| O=c1c2sc3ncc(Cl)cc3c2nnn1-c1cccc(Cl)c1 | 91.8% (inactive) |
| CC1=C[C@H]2c3c(c(O)c(O)c4oc5c(C)cccc5c(=O)c34)[C@H](c3cc(O)c(O)c4oc5c(C)cccc5c(=O)c34)[C@H]2C(C)(C)C1 | -14.5% (active) |

Reference: PubChem BioAssay (NCI)
